Among the data in PubChem BioAssay (EPA / NIEHS) are outcome and AC50 values, retold here.

SMILES strings stand for the structures. Records with an inconclusive call do not appear. Calls of active or inactive are those of the source. The calls were made as follows: active = hit-call score of the fitted dose curve at least 0.9, where 1 is the maximum; inconclusive = response in the unintended direction; inactive = score below 0.9.

A short description of one experiment: Tanguay_ZF_120hpf_ActivityScore_legacy: (Legacy) Oregon State University Tanguay Lab 120 Hour Post-fertilization zebrafish Assay Score for Activity (AID 2283742). In outline:
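Dechorionated Tropical 5D embryos, one per well from 6 hpf, statically exposed to 120 hpf at 28 °C in 0.64% DMSO. Mortality and malformations scored binary by brightfield microscopy; activity score combines 18 endpoints, fitted positively versus DMSO.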
In the case of `CCCCCCCCCCCCCO`, the compound was classed as inactive.
For the compound `Nc1nc(N)c2nc(CNc3ccc(C(=O)N[C@@H](CCC(=O)O)C(=O)O)cc3)cnc2n1`, the compound was classed as inactive.
For the compound `Cc1cccc([N+](=O)[O-])c1C`, the compound was called inactive.
On the same count and under the same terms, to `COCCOC[C@H](CC1(C(=O)NC2CCC(C(=O)O)CC2)CCCC1)C(=O)Oc1ccc2c(c1)CCC2` (stereo partly drawn) belongs “inactive”.
Take `CCCCCC(=O)O`: the result was inactive.
The same measure, in the same setting: to `CCCCCCCCCCCC(=O)OC` belongs “inactive”; to `O=C(N[C@@H](Cc1ccccc1)[C@@H](O)C(=O)N1C[C@@H](O)[C@@H](O)C1)c1cc2cc(Cl)ccc2[nH]1`, “inactive”; to `Cc1ccc2ncccc2c1`, “inactive”.
Still for that read-out and setting: in the case of `CC(=O)Oc1ccccc1C(=O)O` it was “inactive”; in that of `CN1CCCC1=O`, “inactive”; in that of `Cc1ccc(N(C)C)cc1`, “inactive”.
Same read-out and setting: to `NS(=O)(=O)c1cc2c(cc1Cl)NCNS2(=O)=O` belongs “inactive”; to `CCCCCCC(=O)OCC`, “inactive”.
As to `CNC(=O)[C@H]1O[C@@H](n2cnc3c(NCc4cc(Cl)ccc4OCc4cc(C)no4)ncnc32)[C@H](O)[C@@H]1N`, the compound was classed as inactive.
Take `CCCCCCCCCCC`: the outcome was inactive.
On the same count and under the same terms, to `Nc1ccc(S(=O)(=O)c2ccc(N)cc2)cc1` belongs “inactive”.
With `Cc1ccc(C)c(O)c1C`, the compound was classed as inactive.
Take `CCCCCCCCCCCCCCCCCC(=O)O`: the call was inactive.
Same read-out and setting: in the case of `C[Si]1(C)O[Si](C)(C)O[Si](C)(C)O[Si](C)(C)O1` it was “inactive”; in that of `CC(C)c1ccc(C(=O)N=C(N)N)cc1S(C)(=O)=O`, “inactive”; in that of `NCC1(Cc2noc(=O)[nH]2)CCCCC1`, “inactive”.
Turning to `Cc1ccc(C(C)C)c(O)c1`, the result was inactive.
For the compound `Cc1ccc(C)c(C)c1`, the compound was classed as inactive.
In the case of `COc1cc(-c2nc(NC(=O)c3cc4cc(C)cc(C)c4n3CC(=O)O)sc2CCC2CCCCC2)c(OC)cc1Cl`, the outcome was inactive.
The same measure, in the same setting: in the case of `NCCO` it was “inactive”; in that of `Clc1cc(Cl)c(Cl)cc1Cl`, “inactive”; in that of `CCCCCCCC=O`, “inactive”.
With `O=C(O)CCCCC(=O)O`, the compound was called inactive.

The nature of the next experiment: ACEA_AR_agonist_AUC_viability: ACEA Biosciences xCELLigence Real-Time Cell Analysis on Androgen Receptor Agonism for Viability (AID 2283775).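 As to AC50: viability read 80 hours after compound addition.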 In short, it runs like this: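 Read-out is area under the impedance curve at 80 h post-dose in 22Rv1 cells, with DMSO as baseline and signal loss taken as reduced viability. Compounds ran in duplicate from 100 uM final.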
The term AC50 denotes the midpoint of the concentration-response curve, whichever way the signal moves. Take `COc1cccc2c1C(=O)c1c(O)c3c(c(O)c1C2=O)C[C@@](O)(C(=O)CO)C[C@@H]3O[C@H]1C[C@H](N)[C@H](O)[C@H](C)O1`: the AC50 was 0.0985 µM (active).
As for `CCCCCCCCCCCCCO`, the outcome was inactive.
Consider `Nc1nc(N)c2nc(CNc3ccc(C(=O)N[C@@H](CCC(=O)O)C(=O)O)cc3)cnc2n1`, for which the outcome was inactive.
In the case of `Cc1cccc([N+](=O)[O-])c1C`, the call was inactive.
Turning to `COCCOC[C@H](CC1(C(=O)NC2CCC(C(=O)O)CC2)CCCC1)C(=O)Oc1ccc2c(c1)CCC2` (stereo partly drawn), the compound was called inactive.
Still for that read-out and setting: in the case of `CCCCCC(=O)O` it was “inactive”; in that of `CCCCCCCCCCCC(=O)OC`, “inactive”.
As to `O=C(N[C@@H](Cc1ccccc1)[C@@H](O)C(=O)N1C[C@@H](O)[C@@H](O)C1)c1cc2cc(Cl)ccc2[nH]1`, the AC50 was 69.6 µM (active).
In the case of `Cc1ccc2ncccc2c1`, the result was inactive.
On to `COc1cc(/C=C/C(=O)CC(=O)/C=C/c2ccc(O)c(OC)c2)ccc1O`, for which the AC50 is 27 µM (active).
Consider `CC(=O)Oc1ccccc1C(=O)O`, for which the result was inactive.
`CN1CCCC1=O`: the compound was classed as inactive.
Still for that read-out and setting: to `Cc1ccc(N(C)C)cc1` belongs “inactive”; to `NS(=O)(=O)c1cc2c(cc1Cl)NCNS2(=O)=O`, “inactive”.
`CCCCCCC(=O)OCC`: the AC50 was 87.7 µM (active).
Regarding `CNC(=O)[C@H]1O[C@@H](n2cnc3c(NCc4cc(Cl)ccc4OCc4cc(C)no4)ncnc32)[C@H](O)[C@@H]1N`, the compound was called inactive.
`CCCCCCCCCCC`: the compound was classed as inactive.
On the same count and under the same terms, in the case of `Nc1ccc(S(=O)(=O)c2ccc(N)cc2)cc1` it was “inactive”; in that of `Cc1ccc(C)c(O)c1C`, “inactive”.
On the same count and under the same terms, in the case of `CCCCCCCCCCCCCCCCCC(=O)O` it was “inactive”.
For `C[Si]1(C)O[Si](C)(C)O[Si](C)(C)O[Si](C)(C)O1`, the compound was classed as inactive.
As for `CC(C)c1ccc(C(=O)N=C(N)N)cc1S(C)(=O)=O`, the compound was called inactive.
As for `NCC1(Cc2noc(=O)[nH]2)CCCCC1`, the outcome was inactive.
Still for that read-out and setting: in the case of `Cc1ccc(C(C)C)c(O)c1` it was “inactive”; in that of `Cc1ccc(C)c(C)c1`, “inactive”.
As to `COc1cc(-c2nc(NC(=O)c3cc4cc(C)cc(C)c4n3CC(=O)O)sc2CCC2CCCCC2)c(OC)cc1Cl`, the AC50 is 9.71 µM (active).
For `NCCO`, the compound was called inactive.
On the same count and under the same terms, in the case of `Clc1cc(Cl)c(Cl)cc1Cl` it was “inactive”; in that of `CCCCCCCC=O`, “inactive”.
Take `O=C(O)CCCCC(=O)O`: the AC50 was 9.92 µM (active).
